Source: PubChem BioAssay (The Scripps Research Institute Molecular Screening Center)
GPR151 activ – human GPR151 activation. Q8TDV0. PathHunter beta-arrestin GPR151 cells, luminescence. activation, % at 11.2 µM. 650,000 tested, 1% active. AID 1508602; in the data active = activation above about 4.9%;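 also: 0% = median of compound wells and 100% = cells with positive control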
Target sequence (Q8TDV0 whole entry, looked up): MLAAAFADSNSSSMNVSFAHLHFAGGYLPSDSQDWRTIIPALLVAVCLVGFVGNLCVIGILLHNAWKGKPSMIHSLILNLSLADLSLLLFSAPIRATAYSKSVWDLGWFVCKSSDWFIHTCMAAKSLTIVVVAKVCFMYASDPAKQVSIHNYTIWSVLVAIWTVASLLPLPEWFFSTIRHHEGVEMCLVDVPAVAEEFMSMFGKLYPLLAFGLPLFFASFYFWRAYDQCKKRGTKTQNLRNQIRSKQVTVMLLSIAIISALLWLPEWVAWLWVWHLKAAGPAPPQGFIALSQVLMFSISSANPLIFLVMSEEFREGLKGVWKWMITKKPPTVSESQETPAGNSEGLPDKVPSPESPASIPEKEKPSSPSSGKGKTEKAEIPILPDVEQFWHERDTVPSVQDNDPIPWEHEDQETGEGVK
MITF primary – human MITF inhibition, primary screen | 650,000 tested, 0.91% active | AID 1259374 | AlphaScreen MITF homodimerization, bead proximity signal | inhibition, % at 2.6 µM; in the data active = inhibition above about 50%;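 also: 0% = vehicle wells with protein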
TEAD-YAP inh – TEAD-YAP interaction inhibition. HEK-TIYL cells, TEAD-Gal4/YAP UAS-luciferase luminescence. inhibition, % at 9.12 µM. 640,000 tested, 1.4% active. AID 1259422; in the data active = inhibition above about 32%;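 also: 0% = median of test compound wells and 100% = reference inhibitor wells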
FBW7 activator – human FBW7 E3 ligase activation, primary screen | Q969H0 | AlphaScreen FBW7–phospho-cyclin E peptide binding, activator screen | normalized activity (activation), % at 26.1 µM | 650,000 tested, 0.13% active | AID 1259310; in the data active = normalized activity above about 1.9%;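 also: purified mutant Fbw7 with reduced substrate affinity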
Starred values were filed as active, the others as inactive. In the library only some 3.5% were active in any assay of this set; here they are far more common.

SMILES	GPR151 activ	MITF primary	TEAD-YAP inh	FBW7 activator
CC1(C)Cc2ccccc2C(NNC(=O)c2ccc(Br)cc2)=N1	0	10	10	0
Cn1c(CNC(=O)c2cccs2)nnc1SCC(=O)N1N=C(c2ccc(Br)cc2)CC1c1ccc(F)cc1 (stereo unspecified)	0	17	3	0
COc1cc(CN2CCN(c3ccccn3)CC2)cc(Br)c1O	-1	42	6	0
CSCc1ccc(C(=O)NC2CCCCCC2)cc1	-6	-4	47*	0
Cc1nn(C)c(C)c1-c1nc(NCCCN2CCCC2=O)c2ncn(-c3ccsc3)c2n1	-1	16	56*	0
Cc1ccc2oc(-c3ccc(N)cc3)nc2c1	-7	5	69*	0
O=C1CCCN1CCCNc1ccnc(N2CCOCC2)n1	-1	-9	1	0
O=C(Nc1nc2ccc(Cl)cc2s1)c1cccc2ccccc12	0	15	-4	0
Nc1cccc(-c2cccc(C(=O)Nc3ccc(N4CCOCC4)cc3)n2)c1	1	-12	-12	0
CCC(=O)N1CCC(n2nnc3cc(C)ccc32)CC1	1	2	-8	0
CC(C)Cc1nnc(NC(=O)CC(C)(C)C)s1	0	16	-9	2.1*
Cc1c2c(=O)n(-c3nc4ccccc4s3)[nH]c2cc(=O)n1Cc1ccccc1Cl	0	91*	9	0
Cc1c(C(=O)NC2CCCCC2)sc2ncn(CC(=O)N3CCCCC3C)c(=O)c12 (stereo unspecified)	0	22	0	2.0*
CCOC(=O)c1cccc(NC(=O)CCC2CCCCC2)c1	-1	12	-9	2.1*
Cc1oc2c(c1C(=O)NCC1CCCO1)C(=O)c1ccccc1C2=O (stereo unspecified)	-2	11	77*	0
COc1ccc(NC(=O)c2cnc(N3CCN(c4ncccn4)CC3)c3ccccc23)c(OC)c1	2	12	50*	0
C/C(CC(=O)Nc1ccc(F)cc1)=N\NC(=O)c1cccc(Cl)c1	0	2	-55	0
NCCn1c(-c2cccnc2)n[nH]c1=S	0	4	18	0
Cc1ccc(-c2cccc3cnc(Nc4ccc5c(c4)OCO5)nc23)cn1	0	12	33*	0
CC(C)CCNC(=O)c1cccn2c(=O)c3cc4ccccc4cc3nc12	0	-4	-29	0
Nc1cccc(-c2nc(NCCN3CCOCC3)c3ncn(-c4ccsc4)c3n2)c1	0	5	53*	0
COC(=O)c1c(NC(=O)c2ccc(S(=O)(=O)N3CCCC(C)C3)cc2)sc2c1CCN(C(C)C)C2 (stereo unspecified)	1	-15	0	0
Cc1ccc(/C=C2/SC(=S)N(c3ccc(O)c(C(=O)O)c3)C2=O)o1	-1	83*	-1	0
CS(=O)(=O)c1ccc2nc(NC(=O)c3cc(Cl)ccc3[N+](=O)[O-])sc2c1	2	14	40*	0
COc1cc(C(=O)Nc2ccccc2F)ccc1OCc1cccc(F)c1	-1	4	-17	0
SMILES	GPR151 activ	MITF primary	TEAD-YAP inh	FBW7 activator
Cc1ccc(CC(=O)NCc2cccs2)cc1C	-1	-14	45*	0
C=CCN(CC=C)CC(=O)N1CC(=O)Nc2ccccc21	1	-5	0	0
O=C(Nc1cnn(C23CC4CC(CC(C4)C2)C3)c1)c1cnn2cc(Br)cnc12	-1	37	3	0
CSC1SC[C@H]2C(=O)N(C)[C@@H](C(C)C)C(=O)OC[C@@H](NC(=O)c3cnc4ccccc4n3)C(=O)N[C@@H](C)C(=O)N(C)[C@H]1C(=O)N(C)[C@@H](C(C)C)C(=O)OC[C@@H](NC(=O)c1cnc3ccccc3n1)C(=O)N[C@@H](C)C(=O)N2C (stereo partly specified)	1	-6	96*	0
CN(C)c1cc2c(c(N(C)C)c1)C(=O)c1ccccc1C2=O	-2	54*	-1	-1
CN(C)c1ccc(C(O)Cc2nc3ccccc3n2C)cc1 (stereo unspecified)	-9	-9	95*	0
COc1cc(OC)c2c(=O)c(-c3ccc4c(c3)OCO4)coc2c1	0	-6	-66	0
COCCNc1c(-c2ccc(OC)c(O)c2)nc2cnccn12	-1	-5	-9	0
O=c1c2ccccc2sn1-c1ncc([N+](=O)[O-])s1	0	13	-10	0
CCC(O)C1CCN(C(=O)c2cc(COc3ccc4ncccc4c3)on2)CC1 (stereo unspecified)	1	-2	50*	0
N#CC1=C(N)Oc2cc(O)c(Cl)cc2C1c1cccs1 (stereo unspecified)	-1	0	4	0
COc1ccc(CNS(=O)(=O)c2cc(C(=O)Nc3ccc(Oc4ccccc4)cc3)ccc2F)cc1	1	33	6	0
COc1ccccc1NC(=O)N1CCC(c2nc3ccc(C)cc3[nH]2)CC1	0	-3	64*	0
O=C(NCc1ccc2c(c1)OCO2)c1cc(COc2ccc3ncccc3c2)on1	1	4	35*	0
N#Cc1ccc(OCC(=O)OCC(=O)NCc2ccco2)cc1	-1	3	4	0
NC(=O)c1ccc(NC(=O)COc2ccc(C(=O)c3ccc(Cl)cc3)cc2)cc1	1	-7	5	0
Cc1cnc(Nc2ccccn2)nc1NCc1cccc(C(F)(F)F)c1	4	3	47*	0
C=CCn1c(=NC(=O)C2=COCCO2)sc2cc(F)ccc21	-1	-2	-15	1.9*
CCc1c(C)sc2ncn(C3CCN(C(=O)Cc4ccsc4)CC3)c(=O)c12	2	-8	45*	0
c1ccc(CCNc2ncnc3ccccc23)cc1	0	3	24	0
COc1ccccc1C(=O)NNC(=O)c1ccccn1	-2	45	41*	-2
COc1ccc2c(c1)CC(C(=O)Nc1cc(F)c(-c3cn[nH]c3)c(F)c1)CO2 (stereo unspecified)	0	2	-8	0
CC(=O)N(C)C1=C(N2CCOCC2)C(=O)c2ccccc2C1=O	-2	1	84*	0
COc1ccc(-c2[nH]nc3nc(-c4ccc(N5CCN(C)CC5)nc4)ccc23)cc1OC	1	20	-44	1
O=C(Cn1cc(S(=O)(=O)Cc2ccccc2)c2ccccc21)NCc1cccs1	0	4	-10	0
SMILES	GPR151 activ	MITF primary	TEAD-YAP inh	FBW7 activator
O=C(C1CCN(S(=O)(=O)c2cccc3nonc23)CC1)N1CCCCCC1	0	-2	-6	0
COc1cccc(C2=CC(c3ccccc3C)n3nnnc3N2)c1 (stereo unspecified)	-1	-6	44*	0
CCC(C)NC(=O)c1cccc(N2CCCC2=O)c1 (stereo unspecified)	0	5	-7	0
COc1ccc(CCNc2ncnc3c2oc2ccccc23)cc1OC	4	4	46*	0
Cn1cc(-c2nc(Nc3ccc(-n4cnc(N5CCC(O)CC5)n4)cc3)ncc2Cl)cn1	-1	24	72*	0
O=C1NC2(CCCCC2)C(=O)N1Cc1ccc(Br)cc1F	-2	12	0	0
CC(=O)Oc1ccc(C(=O)c2ccc(OC(C)=O)cc2)cc1	1	16	3	0
O=S1(=O)CCN2C(c3ccc(Oc4ccccc4)cc3)=CSC2=N1	-3	7	12	0
